Results from PubChem BioAssay (NCATS).
Unmarked numbers belong to inactive results. Inconclusive results are not listed. Where a call stands in place of a potency, no number is given. Calls of active or inactive are those of the source. Calls follow the shape of the dose curve; as a rule, active = well fitted curve in the direction sought with a large enough effect; inconclusive = small, poorly fitted or top-dose-only effect, or another doubt; inactive = no such curve, though single readings can be large; an effect the other way counts as inactive or inconclusive.

Assays:
[1] = molecular target: Phospholipid hydroperoxide glutathione peroxidase GPX4 (Homo sapiens) (UniProt P36969); experiment: Primary qHTS Assay for Inhibitors of Recombinant Selenoprotein Glutathione Peroxidase 4 (GPX4) (AID 1845192); also: nearly all actives have a fitted effect of over 65% in size; as to activity change, negative = inhibition: series mostly up to about 50 µM
Procedure, shortened: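 Steps: GPX4 plus compound, 30 min RT; add GR/GSH/NADPH master mix; start with cumene hydroperoxide; read 340/450 nm fluorescence at 0 and 15 min. Finals were 200 nM GPX4, 1 mM GSH, 0.5 mM CHP, 0.5 mM NADPH, 100 nM GR.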

[2] = molecular target: Luciferin 4-monooxygenase (Photinus pyralis) (UniProt P08659); experiment: Primary firefly luciferase (FLuc) qHTS assay for identification of artifact compounds. (AID 1845220); also: nearly all actives have a fitted effect of over 60% in size; as to activity change, negative = inhibition: series mostly up to about 54 µM
Procedure, shortened: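 D-luciferin and ATP (10 uM each, final) in Tris acetate buffer pH 7.6 were incubated with compounds for 15 min at room temperature. The reaction was started with 10 nM Photinus pyralis luciferase and luminescence read after 5 min. Percent inhibition was fitted to a 4-parameter Hill equation.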

[3] = Primary fluorescence-based thiol-reactive (MSTI) qHTS assay for identification of artifact compounds. (AID 1845221); also: nearly all actives have a fitted effect of over 65% in size; also: potency is read from the fitted curve at half-maximal effect;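 as to activity change, negative = thiol reactive: series mostly up to about 54 µM; thiol-reactive compounds lower the probe fluorescence signal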
Procedure, shortened: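 qHTS titration of compound; 4 uM MSTI, PBS pH 7.4, 2% DMSO; 1 h RT, dark; fluorescence 525/598 nm; normalized to Acetyl-MSTI and MSTI; 4-parameter Hill fit.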

[4] = test system: Nanoluciferase (engineered Oplophorus gracilirostris luciferase); experiment: Primary Nanoluciferase (NLuc) qHTS assay for identification of artifact compounds. (AID 1845222); also: series mostly up to about 54 µM
Procedure, shortened: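 Diluted conditioned medium from NLuc-expressing S16 cells treated with compounds for 15 min at room temperature, then Nano-Glo substrate added; luminescence read after 5 min. Percent inhibition versus no-enzyme and DMSO controls fitted to 4-parameter Hill equation.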

[5] = Primary redox qHTS assay for identification of artifact compounds. (AID 1845223)
Procedure, shortened: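 Redox-cycling detection via DTT (250 uM final) oxidation coupled to Amplex Red (25 uM)/HRP (250 mU/mL) in HBSS. 15 min preincubation plus 30 min after DTT, room temperature. Ex/Em 525/598 nm; 4-parameter Hill fit against DMSO and 10 uM DA3003.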

Sequence of Phospholipid hydroperoxide glutathione peroxidase GPX4 (Homo sapiens) (P36969 whole entry, looked up): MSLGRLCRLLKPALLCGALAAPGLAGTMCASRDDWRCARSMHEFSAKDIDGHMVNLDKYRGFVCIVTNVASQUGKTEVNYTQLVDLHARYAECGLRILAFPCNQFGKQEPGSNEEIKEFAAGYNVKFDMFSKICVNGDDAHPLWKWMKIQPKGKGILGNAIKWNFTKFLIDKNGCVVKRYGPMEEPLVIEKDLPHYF

Structure (SMILES) | Potency [1] | Potency [2] | Potency [3] | Potency [4] | Potency [5] | activity change, negative = inhibition [2] | activity change, negative = thiol reactive [3] | activity, negative = inhibition [4] | redox activity (% of DA3003) [5]
C[S+](CC[C@H](N)C(=O)[O-])C[C@H]1O[C@@H](n2cnc3c(N)ncnc32)[C@H](O)[C@@H]1O (stereo not given in full) | inactive | inactive | inactive | inactive | inactive | – | – | – | –
NC(=O)c1csc(C2OC(CO)C(O)C2O)n1 (stereo not given) | inactive | inactive | inactive | inactive | inactive | – | – | – | –
Cc1cc(C)c(Nc2ccnc(Nc3ccc(C#N)cc3)n2)c(C)c1 | inactive | inactive | inactive | inactive | inactive | – | – | – | –
C[C@]12C[C@@H](O)[C@@H]3C[C@@]1(O[C@@H]1O[C@H](CO)[C@@H](O)[C@H](O)[C@H]1O)[C@]3(COC(=O)c1ccccc1)C(=O)O2 | inactive | inactive | 13 µM (active) | inactive | inactive | – | – | – | –
O=C(O)C(O[C@@H]1O[C@H](CO[C@@H]2O[C@H](CO)[C@@H](O)[C@H](O)[C@H]2O)[C@@H](O)[C@H](O)[C@H]1O)c1ccccc1 (stereo not given in full) | inactive | inactive | inactive | inactive | inactive | – | – | – | –
Cn1cc(-c2ccc3nnc(Sc4ccc5nn(C)cc5c4)n3n2)cn1 | inactive | inactive | inactive | inactive | inactive | – | – | – | –
CCOC(=O)c1sc(NC(=O)[C@H](C(C)C)n2c(=O)[nH]c3ccccc3c2=O)nc1C | inactive | inactive | inactive | inactive | inactive | – | – | – | –
CN(C)C1CCN(C(=O)c2ccc(NC(=O)Nc3ccc(-c4nc(N5CCOCC5)nc(N5CCOCC5)n4)cc3)cc2)CC1 | inactive | inactive | inactive | inactive | inactive | – | – | – | –
C=C1C(O)C(O)C2(CC3C(C)=CCC4C(C)(CO)CCCC34C)OC2C1O (stereo not given) | inactive | inactive | inactive | inactive | inactive | – | – | – | –
CC1=C2C3OC(=O)C(C)C3(O)CCC2(C)CCC1O (stereo not given) | inactive | inactive | 11.9 µM (active) | inactive | inactive | – | – | – | –
CC1CCC2(C(=O)O)CCC3(C)C(=CCC4C5(C)CCC(O)C(C)(CO)C5CCC43C)C2C1(C)O (stereo not given) | inactive | inactive | inactive | inactive | inactive | – | – | – | –
COC(=O)CCC(=O)OC[C@]1(C)CCC[C@@]2(C)C3CC[C@]4(C)C=CC3(CCC12)C4 (stereo not given in full) | inactive | inactive | inactive | inactive | inactive | – | – | – | –
CCNC(=O)Nc1ncc(-c2cc(-c3c(C)cc(OC)cc3C)nc(-c3cnccn3)n2)s1 | inactive | inactive | inactive | inactive | inactive | – | – | – | –
C[C@@H]1O[C@@H](O[C@H]2[C@@H](OC(=O)[C@]34CCC(C)(C)CC3C3=CCC5[C@@]6(C)C[C@H](O)[C@H](O[C@@H]7O[C@H](C(=O)O)[C@@H](O)[C@H](O)[C@H]7O)[C@@](C)(C(=O)O)C6CC[C@@]5(C)[C@]3(C)CC4)OC[C@H](O)[C@@H]2O)[C@H](O)[C@H](O)[C@H]1O[C@@H]1OC[C@@H](O)[C@H](O)[C@H]1O (stereo not given in full) | inactive | – | – | – | – | -6.45% [at 11.6 µM] | 118% [at 11.5 µM] | 0.813% [at 11.6 µM] | 13% [at 11.5 µM]
CCCCOC(=O)NC(=O)C1c2ccccc2Oc2ccccc21 | inactive | inactive | inactive | inactive | inactive | – | – | – | –
COC(=O)CCc1cc2ccoc2c(OC)c1O[C@@H]1O[C@H](CO)[C@@H](O)[C@H](O)[C@H]1O | inactive | inactive | inactive | inactive | inactive | – | – | – | –
CC1(O)CCCC2(C)C1CCC13CC(CO)C(CCC12)C3 (stereo not given) | inactive | inactive | inactive | inactive | inactive | – | – | – | –
COC(=O)C1=CO[C@@H](O[C@@H]2O[C@H](CO)[C@@H](O)[C@H](O)[C@H]2O)[C@@H]2[C@@](C)(O)[C@@H](OC(=O)/C=C/c3ccc(O)cc3)C[C@]12O | inactive | inactive | 3.27 µM (active) | inactive | inactive | – | – | – | –
COCCN1CCN(Cc2ccc(-c3n[nH]c4c3C(=O)c3c(NC(=O)NN5CCOCC5)cccc3-4)cc2)CC1 | inactive | inactive | inactive | inactive | inactive | – | – | – | –
COc1ccc(C(=O)C2CCN(CC(=O)N(Cc3nc4c(c(=O)[nH]3)COCC4)CC3CC3)CC2)cc1 | inactive | inactive | inactive | inactive | inactive | – | – | – | –
CC1(C)CC[C@]2(C(=O)OC3OC(CO)C(O)C(O)C3O)CC[C@]3(C)C(=CCC4[C@@]5(C)CC[C@H](OC6OC(C(=O)O)C(O)C(OC7OC(CO)C(O)C(O)C7O)C6O)C(C)(C)C5CC[C@]43C)C2C1 (stereo not given in full) | inactive | – | – | – | – | 2.81% [at 11.6 µM] | 338% [at 11.5 µM] | 2.64% [at 11.6 µM] | 0.227% [at 11.5 µM]
